# High-throughput results deposited in PubChem by National Center for Advancing Translational Sciences (NCATS).
# Menin-MLL TR inh = inhibitors of human menin-MLL interaction, mutant MLL peptide; 270,000 tested, 0.23% active; AID 1768; Potency, µM (titrated, usually from 61.6 µM), without a hit: top-dose FP activity change, negative = inhibition, most hits filed as inhibitors; Menin + Texas Red MLL mutant peptide, fluorescence polarization; O00255; active means well fitted inhibition curve with a large enough effect in the polarisation, with a control signal flat, not every such curve was filed as active; inconclusive means small, poorly fitted or top-dose-only effect, or effect the other way, or a change in a side signal; inactive means no such curve, though single readings can be large or run the other way; the % refers to the polarisation; further: potency means the concentration at half of the fitted maximal effect; % of control where 0% means no effect
# Menin MLL FP FL = displaces fluorescein MLL peptide from human menin; Fluorescence polarization, fluorescein-MLL peptide displacement from menin; FP activity change, % at 61.4 µM; 290,000 tested, under 10 active; AID 1766; active means well fitted curve in the direction sought with a large enough effect in the polarisation, not every such curve was filed as active; inconclusive means small, poorly fitted or top-dose-only effect, or effect the other way, or a change in a side signal; inactive means no such curve, though single readings can be large or run the other way; the % refers to the polarisation; further: % of control where 0% means no effect
# MLL CXXC-DNA inh = MLL CXXC-DNA interaction inhibition. 290,000 tested, 0.037% active. AID 2662. Potency, µM (highest dose often 115 µM), for inactives: at the top dose activity change, negative = inhibition, usual class: inhibitors. MLL-CXXC / FITC-HOXA9 DNA fluorescence polarization; active means well fitted inhibition curve with a large enough effect in the polarisation, with a control signal flat, not every such curve was filed as active; inconclusive means small, poorly fitted or top-dose-only effect, or effect the other way, or a change in a side signal; inactive means no such curve, though single readings can be large or run the other way; the % refers to the polarisation; further: potency means the concentration at half of the fitted maximal effect
#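 Steps: dispense CXXC domain solution (7 uM) → pin compounds or unlabeled HOX-A9 DNA control → 5 min ambient → add FLSN-HOX-A9 solution (50 nM) → spin → 30 min ambient → fluorescence polarization. Tris pH 7.5/NaCl/DTT/BSA buffer.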
# Numbers without * were called inactive; ? = inconclusive; . = not tested or not shown; ! = a repeat was not active; [ ] = another dose, or the depositor's remark. Shown is part of a subset that was picked to be rich in hits.
SMILES,Menin-MLL TR inh,Menin MLL FP FL,MLL CXXC-DNA inh
N#Cc1sc2nc(-c3cccs3)cc(-c3ccccc3)c2c1N,13µM*,?,17%
CCOC(=O)C(=Cc1ccc(Br)cc1)C(=O)OCC,28µM*,4,-7%
CC[C@H](C)[C@H](NC(=O)[C@H](CCC(=O)O)NC(=O)[C@@H](N)CO)C(=O)N[C@@H](CCC(N)=O)C(=O)N[C@@H](CC(C)C)C(=O)N[C@@H](CCSC)C(=O)N[C@@H](Cc1cnc[nH]1)C(=O)N[C@@H](CC(N)=O)C(=O)N[C@@H](CC(C)C)C(=O)NCC(=O)N[C@@H](CCCCN)C(=O)N[C@@H](Cc1cnc[nH]1)C(=O)N[C@@H](CC(C)C)C(=O)N[C@@H](CC(N)=O)C(=O)N[C@@H](CO)C(=O)N[C@@H](CCSC)C(=O)N[C@@H](CCC(=O)O)C(=O)N[C@@H](CCCNC(=N)N)C(=O)N[C@H](C(=O)N[C@@H](CCC(=O)O)C(=O)N[C@@H](Cc1c[nH]c2ccccc12)C(=O)N[C@@H](CC(C)C)C(=O)N[C@@H](CCCNC(=N)N)C(=O)N[C@@H](CCCCN)C(=O)N[C@@H](CCCCN)C(=O)N[C@@H](CC(C)C)C(=O)N[C@@H](CCC(N)=O)C(=O)N[C@@H](CC(=O)O)C(=O)N[C@H](C(=O)N[C@@H](Cc1cnc[nH]1)C(=O)N[C@@H](CC(N)=O)C(=O)N[C@@H](Cc1ccccc1)C(=O)O)C(C)C)C(C)C,-1%,-1,.
CCOc1ccccc1-n1nnnc1SCC(=O)Nc1cc2oc3ccccc3c2cc1OC,10µM*,6,33%
CC(C)C[C@H](NC(=O)[C@H](Cc1ccccc1)NC(=O)[C@@H]1CCCN1C(=O)[C@H](CC(=O)O)NC(=O)[C@@H]1CCC(=O)N1)C(=O)N[C@@H](CCCN=C(N)N)C(=O)N[C@@H](Cc1ccccc1)C(N)=O,9%,-1,.
Cc1cc(C)c(S(=O)(=O)/N=C2\C=C(Nc3ccc(C(=O)O)cc3)C(=O)c3ccccc32)c(C)c1,?,?,-17%
Nc1nnc(SCC(=O)c2ccccc2)s1,-1%,-2,2%
COc1cc2c(cc1OC)C(C(=O)c1ccc(OC)c(OC)c1O)=NCC2,-23%,-5,.
O=C(O)CCCNc1cc(N2CCN(C(=O)c3ccco3)CC2)c2noc3c2c1C(=O)c1ccccc1-3,16µM*,?,?
CCC(=O)CC,9%,1,.
O=C1N=C2SCCN2C(=O)C1Cc1ccc(Cl)cc1 (stereo unspecified),-6%,2,-7%
O=S(=O)(O)CC(S)CS (stereo unspecified),-7%,0,11%
NCCCCCN,5%,3,.
CC(=O)OCC(=O)[C@@]1(O)CCC2C3CC(C)C4=CC(=O)C=CC4(C)C3C(O)CC21C (stereo partly specified),-11%,1,.
CC1(C)CC(NC(=O)c2ccccc2)CC(C)(C)N1,13%,-2,-3%
CCOc1ccccc1CNc1ccc(O)cc1,28µM*,-4,-16%
CCOc1cccc(CNc2ccc(O)cc2)c1OCc1ccc(Cl)cc1,32µM*,-1,-1%
CCOc1ccc(N=C2NC(=O)S/C2=C\c2ccc(N(C)C)cc2)cc1,32µM*,?,1%
CCCCNc1c(C(=O)OCC)c(C)nc2c1cnn2CC,40µM*!,9,7%
COc1cccc(Nc2nc(-c3ccc(O)cc3)cs2)c1,?,2,-3%
CCn1c(=O)c2ccccc2n(Cc2cccc(C)c2)c1=O,6%,1,-7%
CC1(C)Oc2cc3c(cc2O1)OC(C)(C)O3,18%[11.7 µM],1[11.7 µM],.
CCCCOc1ccc(-c2nnn(CC(=O)c3c[nH]c4ccccc34)n2)cc1,8.9µM*,11,30%
CCn1c(C)nc2cc(-c3nc4n(n3)Cc3ccccc3-4)ccc21,28µM*,1,-9%
O=C(Cn1cnc2sc(-c3ccccc3)cc2c1=O)NCc1ccco1,25µM*,11,6%
SMILES,Menin-MLL TR inh,Menin MLL FP FL,MLL CXXC-DNA inh
Cc1cc(C=C2C(=O)c3ccccc3C2=O)c(C)n1-c1ccc(Cl)cc1,0%,?,?
COc1ccc(-c2nnn(CC(=O)c3c[nH]c4ccccc34)n2)cc1OC,?,3,24%
CCCCC[C@H](O)/C=C/C=C\CCCCCCCC(=O)O,-2%,-11,.
CC(C)c1ccc2c(c1)CCC1C(C)(CN)CCCC21C (stereo unspecified),20µM*,-10,15%
N#Cc1sc2nc(-c3cccs3)cc(-c3ccc(Cl)cc3)c2c1N,25µM*,?,-10%
CCCCC[C@]12Cc3cc(OC)c(OC)cc3C(O1)c1c(cc(C)n(-c3ccccc3)c1=O)O2,-7%[11.7 µM],1[11.7 µM],-4%[23 µM]
CC(C)(CO)[C@@H](O)C(=O)NCCC(=O)NCCSSCCNC(=O)CCNC(=O)[C@H](O)C(C)(C)CO,1%,-4,0%
CCOC(=O)c1c(C)nc2c(C#N)cnn2c1C,9%,5,-1%
